Test results taken from PubChem BioAssay (NCATS).
Inconclusive results are not listed. Calls of active or inactive are those of the source. The call rests on the fitted dose curve; in most records, active means well fitted curve in the direction sought with a large enough effect; inconclusive means small, poorly fitted or top-dose-only effect, or another doubt; inactive means no such curve, though single readings can be large; an effect the other way counts as inactive or inconclusive.

How the values were obtained:
OV90 = assay: Primary qHTS to identify gynecologic anti-cancer compounds using libraries of approved drugs and bioactive compounds (AID 1345084); settings: Gynecologic cancer cell panel viability, ATPlite luminescence, 48 h; series mostly up to 57.5 µM; further: nearly all actives have a fitted effect of over 55% in size; further: potency means the concentration at half of the fitted maximal effect
In short: (§1)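 Cytotoxicity screen measuring ATP content by luciferase luminescence. Each compound is applied at five concentrations for 48 h at 37 C with 5% CO2.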

[1] = qHTS assay to identify inhibitors of the type 1 interferon - major histocompatibility complex class I in skeletal muscle: Counter screen cell viability and HiBit confirmation (AID 1347412); settings: iHSKM muscle cells + IFN-b, HiBiT or CellTiter-Glo, 24 h; Potency: HiBiT; Viability, at 45.9 µM (top of the series); further: nearly all actives have a fitted effect of over 60% in size; further: potency means the concentration at half of the fitted maximal effect
In short: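 Duplicate plates, pinned identically: one read for HiBiT-tagged endogenous HLA-B luminescence, the other for ATP-content viability via CellTiter Glo. Cells were genome-engineered human myoblasts given 4 ng/ml IFN-b; compounds 12-pt, 1:3 from 46 uM final; 24 hr exposure.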

SKOV3 = assay: Primary qHTS to identify gynecologic anti-cancer compounds using libraries of approved drugs and bioactive compounds (AID 1345084); settings: Gynecologic cancer cell panel viability, ATPlite luminescence, 48 h; series mostly up to 57.5 µM; further: nearly all actives have a fitted effect of over 55% in size; further: potency means the concentration at half of the fitted maximal effect
In short: as §1

Tov-21-G = assay: as above; settings: Gynecologic cancer cell panel viability, ATPlite luminescence, 48 h; series mostly up to 57.5 µM
In short: as §1

Tov112D = assay: as above; settings: Gynecologic cancer cell panel viability, ATPlite luminescence, 48 h; series mostly up to 57.5 µM
In short: as §1

PA-1 = assay: as above; settings: Gynecologic cancer cell panel viability, ATPlite luminescence, 48 h; series mostly up to 57.5 µM
In short: as §1

astro = assay: Drug repurposing screens with cells derived from glioblastoma tumor samples (AID 1345199); settings: viability, ATP luminescence, 48 h; series mostly up to 45.9 µM; further: nearly all actives have a fitted effect of over 40% in size
In short: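 Primary testing used CD133+ neurospheres from four GBM patients, seven concentrations, 48 h exposure and ATP-based viability; confirmation added three slower-growing patient lines.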

Measured: Potency

CCc1ccc(C(=O)Nc2cc(CN3CCN(C)CC3)cc(C(F)(F)F)c2)cc1C#Cc1cnc2ccnn2c1
inactive: OV90
active: [1] 24.9 µM

CC(C)c1cc(C(C)C)c(CC(=O)NS(=O)(=O)Oc2c(C(C)C)cccc2C(C)C)c(C(C)C)c1
inactive: OV90 | SKOV3 | Tov-21-G | Tov112D | [1]

O=C(O)c1ccc(Nc2ncc3c(n2)-c2ccc(Cl)cc2C(c2c(F)cccc2F)=NC3)cc1
inactive: OV90 | SKOV3 | Tov-21-G

CCn1c(=O)c2c(nc(C=Cc3ccc(OC)c(OC)c3)n2C)n(CC)c1=O
inactive: OV90 | PA-1 | SKOV3 | Tov-21-G | Tov112D

O=C(Nc1cc2cc[nH]c2cn1)c1ccccc1
active: OV90 891 nM | PA-1 0.891 µM | SKOV3 2 µM | Tov-21-G 1.26 µM | Tov112D 2 µM

Oc1ccc([C@@H]2Oc3ccc(O)cc3[C@@H]3CCC[C@@H]32)cc1
inactive: OV90 | Tov-21-G

Cn1cnc2c(F)c(Nc3ccc(Br)cc3F)c(C(=O)NOCCO)cc21
active: OV90 224 nM
inactive: SKOV3 | Tov112D

C[C@@H](Cc1cc2c(c(C(N)=O)c1)N(CCCO)CC2)NCCOc1ccccc1OCC(F)(F)F
active: PA-1 31.6 µM

CC(C)n1cnc2c(NCCc3ccc(O)cc3)nc(-c3csc4ccccc34)nc21
inactive: OV90 | PA-1 | Tov-21-G | Tov112D

C[C@H]1[C@@H](OC(=O)CCC(=O)O)O[C@@H]2O[C@@]3(C)CC[C@@H]4[C@H](C)CC[C@@H]1[C@@]24OO3
inactive: OV90 | SKOV3

c1ccc2c(Oc3nc(Nc4ccc(N5CCOCC5)cc4)c4ncn(C5CCCCC5)c4n3)cccc2c1
inactive: OV90 | PA-1 | SKOV3 | Tov-21-G | Tov112D

CS(=O)(=O)N1CCc2c(-c3cnc(N)nc3)nc(N3CCOCC3)nc21
active: OV90 4470 nM | PA-1 1.78 µM | SKOV3 1.26 µM

CN(C)CC(=O)N1CCC(c2ccc(NC(=O)c3ncc(C#N)[nH]3)c(C3=CCCCC3)c2)CC1
inactive: OV90 | SKOV3 | Tov-21-G

C[C@H](O)[C@@H]1C(=O)N2C(C(=O)O)=C(S[C@@H]3CN[C@H](CNS(N)(=O)=O)C3)[C@@H](C)[C@@H]12
inactive: OV90 | PA-1 | Tov-21-G | Tov112D

CN1CCc2c(c3ccccc3n2Cc2ccc(C(=O)NO)cc2)C1
inactive: OV90 | SKOV3 | Tov112D

CCOC(=O)[C@@H](N)Cc1ccc(-c2cc(O[C@H](c3ccc(Cl)cc3-n3ccc(C)n3)C(F)(F)F)nc(N)n2)cc1
inactive: OV90 | PA-1 | SKOV3 | Tov-21-G | Tov112D
active: [1] 19.8 µM

C[N+]1(C)[C@@H]2C[C@@H](OC(=O)C(O)(c3cccs3)c3cccs3)C[C@H]1[C@@H]1O[C@@H]12
inactive: OV90 | PA-1 | SKOV3 | Tov-21-G | Tov112D

Cc1ccc(-n2[nH]c(C)c(N=Nc3cccc(-c4cccc(C(=O)O)c4)c3O)c2=O)cc1C
inactive: OV90 | SKOV3
active: PA-1 1.58 µM

CC(O)(C#Cc1ccc2c(c1)N(c1nc(N)ncc1Cl)CC2)c1nccs1 (centres undefined)
inactive: OV90 | PA-1 | SKOV3 | Tov-21-G | Tov112D

CC1(C)O[C@@H]2C[C@H]3[C@@H]4CCC5=CC(=O)C=C[C@]5(C)[C@@H]4[C@@H](O)C[C@]3(C)[C@]2(C(=O)CO)O1
inactive: OV90 | PA-1 | SKOV3 | Tov-21-G | Tov112D

CC(C)C[C@H](NC(=O)[C@@H](NC(=O)c1cccc(-c2ccccc2)n1)[C@@H](C)O)B(O)O
active: OV90 316 nM | Tov-21-G 0.112 µM | [1] 0.0557 µM

Cn1cc(-c2ccc3ncc(Cc4ccc5ncccc5c4)n3n2)cn1
inactive: OV90

CCCCC(=O)O[C@]1(C(=O)CO)[C@@H](C)C[C@H]2[C@@H]3CCC4=CC(=O)C=C[C@]4(C)[C@@]3(F)[C@@H](O)C[C@@]21C
inactive: OV90 | PA-1 | Tov-21-G | Tov112D | [1]

OCCNC1CCCc2c1[nH]c1ccc(-c3ccccc3)cc21 (centres undefined)
inactive: OV90 | Tov-21-G | Tov112D | [1]
active: PA-1 20 µM

Cc1cn([C@@H]2O[C@H](CO)[C@@H](O)[C@H]2F)c(=O)[nH]c1=O
inactive: OV90 | PA-1 | SKOV3 | Tov-21-G | Tov112D

Nc1ccn(C2CO[C@H](CO)O2)c(=O)n1 (some centres undefined)
inactive: OV90 | PA-1 | SKOV3 | Tov-21-G | Tov112D | astro
